Reference: publication PMC9911399, “Two distinct binding modes provide the RNA-binding protein RbFox with extraordinary sequence specificity”
Positions count from the first letter of the chain named. In all, about 16,000 sequences were measured (“ka relative to ugcaugu”: median about 0.0091, highest 2% from about 0.032 on). Shown is part of a subset that was picked to be rich in the highest values.

T1: RBFOX1 RRM (Homo sapiens, UniProt Q9NWB1 109-208)
T1 sequence: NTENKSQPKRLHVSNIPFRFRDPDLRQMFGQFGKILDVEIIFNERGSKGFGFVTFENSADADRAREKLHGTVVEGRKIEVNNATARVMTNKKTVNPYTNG

B1: GAGAGCA (DNA:RNA)
RNA: GGGAGACCGGAAUUCAGAUUGUCCGAGAGCAUUAAAUCCCGUCGUAGCCACCA
DNA 1: CAATCTGAATTCCGGTCTCCC
DNA 2: TGGTGGCTACGACGGGATT
B2: GAGCAGA (DNA:RNA)
RNA: B1 RNA with A28C, G29A, C30G
DNA 1: CAATCTGAATTCCGGTCTCCC
DNA 2: TGGTGGCTACGACGGGATT
B3: UUGCUAA (DNA:RNA)
RNA: B1 RNA with G25U, A26U, A28C, G29U, C30A
DNA 1: CAATCTGAATTCCGGTCTCCC
DNA 2: TGGTGGCTACGACGGGATT
B4: CGACAAG (DNA:RNA)
RNA: GGGAGACCGGAAUUCAGAUUGUCCCGACAAGUUAAAUCCCGUCGUAGCCACCA
DNA 1: CAATCTGAATTCCGGTCTCCC
DNA 2: TGGTGGCTACGACGGGATT
B5: CCAUGCU (DNA:RNA)
RNA: B4 RNA with G26C, C28U, A29G, A30C, G31U
DNA 1: CAATCTGAATTCCGGTCTCCC
DNA 2: TGGTGGCTACGACGGGATT
B6: AUGCAUG (DNA:RNA)
RNA: B4 RNA with C25A, G26U, A27G, A30U
DNA 1: CAATCTGAATTCCGGTCTCCC
DNA 2: TGGTGGCTACGACGGGATT
B7: AUGCAUC (DNA:RNA)
RNA: B4 RNA with C25A, G26U, A27G, A30U, G31C
DNA 1: CAATCTGAATTCCGGTCTCCC
DNA 2: TGGTGGCTACGACGGGATT
B8: AUCCACG (DNA:RNA)
RNA: B4 RNA with C25A, G26U, A27C, A30C
DNA 1: CAATCTGAATTCCGGTCTCCC
DNA 2: TGGTGGCTACGACGGGATT
B9: UAGCACG (DNA:RNA)
RNA: B4 RNA with C25U, G26A, A27G, A30C
DNA 1: CAATCTGAATTCCGGTCTCCC
DNA 2: TGGTGGCTACGACGGGATT
B10: AUGCACC (DNA:RNA)
RNA: B4 RNA with C25A, G26U, A27G, A30C, G31C
DNA 1: CAATCTGAATTCCGGTCTCCC
DNA 2: TGGTGGCTACGACGGGATT
B11: UUGCACC (DNA:RNA)
RNA: B4 RNA with C25U, G26U, A27G, A30C, G31C
DNA 1: CAATCTGAATTCCGGTCTCCC
DNA 2: TGGTGGCTACGACGGGATT
B12: UAGCACC (DNA:RNA)
RNA: B1 RNA with G25U, A28C, G29A, A31C
DNA 1: CAATCTGAATTCCGGTCTCCC
DNA 2: TGGTGGCTACGACGGGATT
B13: AUGCAUA (DNA:RNA)
RNA: B4 RNA with C25A, G26U, A27G, A30U, G31A
DNA 1: CAATCTGAATTCCGGTCTCCC
DNA 2: TGGTGGCTACGACGGGATT
B14: AUGCACG (DNA:RNA)
RNA: B4 RNA with C25A, G26U, A27G, A30C
DNA 1: CAATCTGAATTCCGGTCTCCC
DNA 2: TGGTGGCTACGACGGGATT
B15: UUGCAGA (DNA:RNA)
RNA: B4 RNA with C25U, G26U, A27G, A30G, G31A
DNA 1: CAATCTGAATTCCGGTCTCCC
DNA 2: TGGTGGCTACGACGGGATT
B16: UUGCACG (DNA:RNA)
RNA: B4 RNA with C25U, G26U, A27G, A30C
DNA 1: CAATCTGAATTCCGGTCTCCC
DNA 2: TGGTGGCTACGACGGGATT
B17: UACCACG (DNA:RNA)
RNA: B4 RNA with C25U, G26A, A27C, A30C
DNA 1: CAATCTGAATTCCGGTCTCCC
DNA 2: TGGTGGCTACGACGGGATT
B18: GUCCCAA (DNA:RNA)
RNA: B4 RNA with C25G, G26U, A27C, A29C, G31A
DNA 1: CAATCTGAATTCCGGTCTCCC
DNA 2: TGGTGGCTACGACGGGATT
B19: CAUUACG (DNA:RNA)
RNA: B4 RNA with G26A, A27U, C28U, A30C
DNA 1: CAATCTGAATTCCGGTCTCCC
DNA 2: TGGTGGCTACGACGGGATT
B20: UCACUCG (DNA:RNA)
RNA: B4 RNA with C25U, G26C, A29U, A30C
DNA 1: CAATCTGAATTCCGGTCTCCC
DNA 2: TGGTGGCTACGACGGGATT
B21: GUGCACG (DNA:RNA)
RNA: B4 RNA with C25G, G26U, A27G, A30C
DNA 1: CAATCTGAATTCCGGTCTCCC
DNA 2: TGGTGGCTACGACGGGATT
B22: GUGCACC (DNA:RNA)
RNA: B1 RNA with A26U, A28C, G29A, A31C
DNA 1: CAATCTGAATTCCGGTCTCCC
DNA 2: TGGTGGCTACGACGGGATT
B23: ACGUGCG (DNA:RNA)
RNA: B1 RNA with G25A, A26C, A28U, A31G
DNA 1: CAATCTGAATTCCGGTCTCCC
DNA 2: TGGTGGCTACGACGGGATT
B24: AGGUCUC (DNA:RNA)
RNA: B4 RNA with C25A, A27G, C28U, A29C, A30U, G31C
DNA 1: CAATCTGAATTCCGGTCTCCC
DNA 2: TGGTGGCTACGACGGGATT

Molecular target: T1, RBFOX1 RRM
Assay: EMSA; HiTS-Eq, 1 nM pool, 10 min; buffer printed only for the single-RNA assays: 10 mM Tris pH 7.5, 150 mM NaCl, 3.4 mM EDTA, 0.001% NP-40, 30 C
Settings: tags: His6 N-terminal (pET28a); label: 5' 32P
Method in brief: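 Relative association constants, normalised to the cognate motif, were derived by comparing read counts of each RNA species with those of the control reaction. The RNA sequenced was the free fraction, separated by 8% native PAGE after a 10 min equilibration in 50 µL of 1 nM 5′-radiolabelled RNA (7 randomized nucleotides) with increasing concentrations of purified wild-type or mutant RbFox RRM.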

| Binder | binding signal |
| --- | --- |
| B1 | 0.0187 KA relative to UGCAUGU |
| B2 | 0.0147 KA relative to UGCAUGU |
| B3 | 0.00861 KA relative to UGCAUGU |
| B4 | 0.00637 KA relative to UGCAUGU |
| B5 | 0.00802 KA relative to UGCAUGU |
| B6 | 0.911 KA relative to UGCAUGU |
| B7 | 0.015 KA relative to UGCAUGU |
| B8 | 0.0022 KA relative to UGCAUGU |
| B9 | 0.0464 KA relative to UGCAUGU |
| B10 | 0.0115 KA relative to UGCAUGU |
| B11 | 0.0149 KA relative to UGCAUGU |
| B12 | 0.0118 KA relative to UGCAUGU |
| B13 | 0.00891 KA relative to UGCAUGU |
| B14 | 0.361 KA relative to UGCAUGU |
| B15 | 0.018 KA relative to UGCAUGU |
| B16 | 0.692 KA relative to UGCAUGU |
| B17 | 0.00532 KA relative to UGCAUGU |
| B18 | 0.00597 KA relative to UGCAUGU |
| B19 | 0.00857 KA relative to UGCAUGU |
| B20 | 0.00518 KA relative to UGCAUGU |
| B21 | 0.62 KA relative to UGCAUGU |
| B22 | 0.0178 KA relative to UGCAUGU |
| B23 | 0.0166 KA relative to UGCAUGU |
| B24 | 0.0131 KA relative to UGCAUGU |
